From PubChem BioAssay

test: small molecules captured by biotinylated probe aFGF2 – biochemical, small-molecule microarray, fluorescence 635/667, stem cell growth factor project, primary screen (AID 1067); conditions: higher = more signal;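 further: measures binding of biotinylated aFGF2 protein to printed compounds on slides; z-score merges feature fluorescence and signal-to-noise across triplicate slides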

Row | SMILES | composite z-score
1 | CC(C)=NO[C@H](C)c1cn([C@H](CO)Cc2ccccc2)nn1 | -0.0737
2 | CCOC(=O)[C@H](CC(C)C)NC(=O)CCC1CC(OC(=O)NCc2cccc3ccccc23)CC2(CCCC(COC(=O)NCCOc3ccccc3)O2)O1 (stereo partly specified) | -0.016
3 | O=C1C[C@@H](O)[C@@H](O)[C@@H]2[C@@H]3C(=O)N(C[C@@H]4CCCO4)C(=O)[C@@H]3CC[C@@H]12 | -0.0329
4 | CCOC(=O)[C@H](CC(C)C)NC(=O)CCC1CC(OC(=O)NCc2cccc3ccccc23)CC2(CCCC(COC(=O)NCCc3ccc(Cl)cc3)O2)O1 (stereo partly specified) | -0.0797
5 | CO[C@H]1COC(=O)CC=C[C@@H](C)[C@H](NS(=O)(=O)c2ccc(C)cc2)COC(=O)CCC[C@@H]1C | -0.154
6 | CO[C@H]1COC(=O)[C@H](C)NC(=O)CC=C[C@@H](C)[C@H](OC)COC(=O)[C@@H](OCc2ccccc2)C=C[C@@H]1C | -0.0877
7 | CCCNC(=O)OC[C@H]1O[C@H](CCON=C(C)CCN2CCCc3nc(C)c(C)cc32)C=C[C@@H]1Oc1ccc(OC)cc1 | -0.0611
8 | C#CCCCON=C1C[C@@H](O)[C@@H](O)[C@@H]2[C@@H]3C(=O)N(CC)C(=O)[C@@H]3CC[C@@H]12 | -0.143
9 | COC(=O)[C@H](C)NC(=O)CCC1CC(OC(=O)NCc2ccc3c(c2)OCO3)CC2(CCCC(COC(=O)NCC3CCCCC3)O2)O1 (stereo partly specified) | -0.0158
10 | CO[C@H]1COC(=O)CC=C[C@@H](C)[C@H](OC)COC(=O)[C@@H]2CCCN2C(=O)CC=C[C@@H]1C | -0.17
11 | CON=C[C@@H](NS(=O)(=O)c1ccc(C)cc1)[C@H](C)C=CCC(=O)OC | -0.125
